{"source": "PubChem BioAssay"}
{"system": "Neuregulin-1 EGF-like domain", "test": "binders of neuregulin-1 EGF-like domain, primary screen, biochemical, small-molecule microarray, 635 nm fluorescence (AID 1081);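 note: binding of the protein to compounds printed on small-molecule microarray slides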", "settings": "small-molecule microarray binding, higher = more signal"}
{"compound": "COC(=O)c1ccc(OC)c(/C=C\\CC(CCc2ccccc2)OC(C)=O)c1", "note": "(stereo not given)", "composite z-score": -0.288}
{"compound": "C[N+](C)(C)CCCC[C@@H]1NC(=O)[C@H]2C[C@@H](C(=O)NCCCCCCN)[C@@H](c3cccc(OCCO)c3)N2C1=O", "composite z-score": 1.49}
{"compound": "C/C=C/[C@@H](CCn1cc([C@H](O)c2ccccc2)nn1)[Si](C)(C)c1ccc(OC)cc1", "composite z-score": 0.96}
{"compound": "CCCCCCCCCCC(O)C1C=CC2C(=O)NC(=O)C2N1Nc1ccccn1", "note": "(stereo not given)", "composite z-score": 0.852}
{"compound": "COC(=O)[C@@]1(Cc2ccc(F)cc2)[C@H]2c3cc(C(=O)N(C)C)n(CCSCCO)c3C[C@H]2CN1C(=O)c1ccccc1", "composite z-score": 0.943}
{"compound": "CC1CC/C=C\\[C@H]2OC34C=CCN(Cc5ccccc5)C(=O)[C@H]3N(CCO)C(=O)[C@@H]4C2C(=O)O1", "note": "(stereo not given in full)", "composite z-score": 1.51}
{"compound": "C=C(COC)C(=O)CC[C@H](OC(=O)c1ccccc1-c1ccccc1C(=O)O)c1ccc(OCCO)cc1", "composite z-score": 1.11}
{"compound": "C=CCC(OC(C)=O)[C@@H]1[C@@H](N(Cc2cc3ccccc3o2)C(=O)Cc2ccc(OC)cc2)c2cc(OCCCO)ccc2N1C(=O)c1ccc(-c2ccccc2)cc1", "note": "(stereo not given in full)", "composite z-score": -0.529}
{"compound": "CC1CC/C=C\\[C@H]2OC34C=CCN(c5ccc(Cl)cc5)C(=O)[C@H]3N(C(CO)C(C)C)C(=O)[C@]4(C)C2C(=O)O1", "note": "(stereo not given in full)", "composite z-score": 1.47}
{"compound": "O=C1O[C@@H](c2ccccc2)[C@@H](c2ccccc2)N2[C@@H](c3ccc(O)cc3)[C@]3(C(=O)Nc4ccc(C#CC5(O)CCCCCC5)cc43)[C@@H](C(=O)N3CCN(c4ncccn4)CC3)[C@H]12", "composite z-score": 1.22}
{"compound": "CC[C@@H]1[C@@H]2C3C(=O)N(CC)C(=O)C3CC(=O)[C@@H]2[C@H](c2ccc(C)cc2)N1S(=O)(=O)c1ccc(C)cc1", "note": "(stereo not given in full)", "composite z-score": 1.1}
{"compound": "COCCOC(=O)N1C(=O)[C@@]2(c3cc(C#CCCO)ccc31)[C@H](C(=O)NC[C@H](O)c1ccccc1)[C@H]1C(=O)O[C@H](c3ccccc3)[C@H](c3ccccc3)N1[C@@H]2c1ccccc1OCCO", "composite z-score": 1.31}
{"compound": "C=CCOC(=O)[C@@H]1[C@H]2C(=O)O[C@H](c3ccccc3)[C@H](c3ccccc3)N2[C@H](c2ccc(OCCOC(=O)[C@@H]3C[C@@H]4C(=O)N[C@@H](CCCCNC(C)=O)C(=O)N4[C@@H]3c3ccc(O)cc3)cc2)[C@@]12C(=O)Nc1ccc(I)cc12", "composite z-score": 1.16}
{"compound": "CC(C)CCC[C@@H](C)[C@H]1CC[C@@]2(C)C3=C(CC[C@]12C)[C@@]1(C)CC[C@H](OC(=O)c2ccc(N)cc2)C(C)(C)C1CC3", "note": "(stereo not given in full)", "composite z-score": 0.649}
{"compound": "CCCN1C(=O)[C@@H]2Cc3c([nH]c4ccccc34)[C@@H](c3cccc(O)c3)N2C1=O", "composite z-score": 0.12}
{"compound": "C=CCN1C(=O)[C@@]2(O[C@@H](CCn3cc([C@H](O)c4ccccc4)nn3)[C@H]([Si](C)(C)c3ccc(OC)cc3)[C@H]2C)c2cc(NC(=O)c3ccc(OC)cc3)ccc21", "composite z-score": 0.531}
{"compound": "COc1ccc([Si](C)(C)[C@@H]2[C@@H](CC(=O)N(CCO)Cc3ccccc3)O[C@]3(C(=O)N(Cc4ccc(N5CCOC5=O)cc4)c4ccccc43)[C@H]2C)cc1", "composite z-score": 1.1}
{"compound": "COCCOC(=O)N1C(=O)[C@@]2(c3cc(C#Cc4ccc(OC)cc4)ccc31)[C@H](C(=O)N1CCc3cc(OC)c(OC)cc3C1)[C@H]1C(=O)O[C@H](c3ccccc3)[C@H](c3ccccc3)N1[C@@H]2c1ccc(O)cc1", "composite z-score": 1.19}
{"compound": "CC(C)CNC(=O)[C@@]1(C)c2ccccc2C(=O)N(Cc2ccccc2)[C@H]1c1ccc(CO)cc1", "composite z-score": 0.614}
{"compound": "COc1ccccc1CN1C(=O)c2ccccc2[C@](Cc2ccccc2I)(C(=O)NCCN2CCOCC2)[C@@H]1c1ccc(CO)cc1", "composite z-score": 1.3}
{"compound": "CCCCCCC#C[Si](O[C@H](c1ccccc1)c1cn(Cc2cccc(Cl)c2)nn1)(C(C)C)C(C)C", "composite z-score": 0.382}
{"compound": "COc1ccc([Si](C)(C)[C@@H]2[C@@H](CCO)O[C@]3(C(=O)N(Cc4ccccc4)c4ccc(N5CCCCC5=O)cc43)[C@H]2C)cc1", "composite z-score": 1.15}
{"compound": "COC(=O)[C@@]1(Cc2ccc(F)cc2)[C@@H]2[C@@H](CC(=O)[C@H]2CC(=O)C(=O)N2CCCC2)CN1C(=O)c1ccccc1", "composite z-score": 1.12}
{"compound": "COCCOC(=O)N1C(=O)[C@@]2(c3cc(C#CCCO)ccc31)[C@H](c1ccc(OCCO)cc1)N1[C@H](c3ccccc3)[C@H](c3ccccc3)OC(=O)[C@H]1[C@@H]2C(=O)N1CCc2cc(OC)c(OC)cc2C1", "composite z-score": 1.25}
{"compound": "C=CC[C@]1(C(=O)NCC(O)CO)N=C(c2ccc(OCCCO)cc2)O[C@H]1c1ccccc1N=[N+]=[N-]", "note": "(stereo not given in full)", "composite z-score": 1.11}
{"compound": "O=C(O)[C@]1(CCS(=O)(=O)c2ccccc2)N=C(c2ccc(OCCCO)cc2)O[C@@H]1c1ccccc1", "composite z-score": 1.05}
{"compound": "[N-]=[N+]=NCc1ccccc1C[C@]1(C(=O)NCCN2CCOCC2)COC(c2ccc(OCCCO)cc2)=N1", "composite z-score": 1.2}
{"compound": "CC(C)C[C@@H]1NC(=O)[C@@H]2C[C@H](C(=O)NCc3ccc(F)cc3)[C@H](c3ccc(O)cc3)N2C1=O", "composite z-score": 1.16}
{"compound": "C=CCNC(=O)[C@H]1[C@@H]2C(=O)O[C@@H](c3ccccc3)[C@@H](c3ccccc3)N2[C@@H](c2ccc(O)cc2)[C@]12C(=O)N(C(=O)OCCOC)c1ccc(C#CC3(O)CCCCCC3)cc12", "composite z-score": 1.27}
{"compound": "COCCOC(=O)N1C(=O)[C@@]2(c3cc(C#CCC(C(=O)OC)C(=O)OC)ccc31)[C@H](C(=O)N1CCCCCCC1)[C@H]1C(=O)O[C@H](c3ccccc3)[C@H](c3ccccc3)N1[C@@H]2c1ccc(O)cc1", "composite z-score": 1.25}
{"compound": "O=[N+]([O-])c1ccc(C[n+]2ccc(-c3ccc(CO)cc3)cc2)o1", "composite z-score": 0.373}
{"compound": "CN1C(=O)C2C=CC(C(O)COCc3ccccc3)N(Nc3ccccc3)C2C1=O", "note": "(stereo not given)", "composite z-score": 1}
{"compound": "COC(=O)[C@@]1(Cc2ccc(OC)cc2)[C@H]2c3cc(C(=O)N4CCCC4)n(CCc4ccc(O)c(OC)c4)c3C[C@H]2CN1C(=O)c1ccccc1", "composite z-score": 0.803}
{"compound": "C=C(CCCC)/C(=C/C[C@H](OC(=O)c1ccncc1)c1ccc(CO)o1)c1cc(C(=O)OC)ccc1OC", "composite z-score": 1.26}
{"compound": "C[C@@H]1ON(c2ccccc2)[C@H](c2ccccc2)[C@H]1C(=O)N1C(=O)OC[C@H]1Cc1ccccc1", "composite z-score": 0.539}
